# Source: PubChem BioAssay (NCI)
# Values joined by “and” are separate entries in the source; they are usually repeats but may differ in a detail not shown here. Equal values may be shown once. This is part of a sample that, as a whole, favours compounds with a hit. Of some 79,000 tested, about 15% had one in any assay. The source holds several records for some structures; these can differ, active in one and inactive in another. Active and inactive are the calls of the source. Rule as the data show it: active = growth inhibition above about 70%; inactive = the rest.
# Columns and labels:
# [1] = NCI Yeast Anticancer Drug Screen. Data for the rad50 strain (AID 155);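 also: 0% = growth of vehicle-only cultures of the same strain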; details: S. cerevisiae rad50 strain growth inhibition, stronger effect = higher value
# In short: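 Relative growth inhibition (compound vs vehicle) was measured in yeast with a defined repair-gene alteration.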
# [2] = NCI Yeast Anticancer Drug Screen. Data for the mec2-1 strain (AID 157); details: S. cerevisiae mec2-1 strain, stronger effect = higher value
# In short: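 Test agents were screened against the mec2-1 yeast strain, with defined DNA repair or cell cycle alteration. Growth was scored as inhibition against vehicle-only controls.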
# [3] = NCI Yeast Anticancer Drug Screen. Data for the sgs1 mgt1 strain (AID 161);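 also: 0% = growth of cultures given vehicle only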; details: S. cerevisiae sgs1 mgt1 strain, stronger effect = higher value
# In short: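 Genetically altered yeast, compound exposure, growth inhibition relative to vehicle.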
# [4] = NCI Yeast Anticancer Drug Screen. Data for the cln2 rad14 strain (AID 165);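 also: 0% = growth equal to vehicle treated cultures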; details: S. cerevisiae cln2 rad14 strain, stronger effect = higher value
# In short: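 Growth of compound-exposed yeast (cln2 rad14 genotype) measured and expressed as inhibition relative to vehicle.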
# [5] = NCI Yeast Anticancer Drug Screen. Data for the bub3 strain (AID 167); details: S. cerevisiae bub3 mutant strain, stronger effect = higher value
# In short: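 Screening used yeast with an engineered genetic alteration affecting cell cycle control. Compound-exposed cultures were compared with vehicle cultures, and reduced growth was taken as inhibition.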
# [6] = NCI Yeast Anticancer Drug Screen. Data for the mlh1 rad18 strain (AID 175); details: S. cerevisiae mlh1 rad18 strain growth inhibition, stronger effect = higher value
# In short: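 In this whole-cell yeast screen, a strain with altered DNA damage repair is challenged with compound, and its growth is measured against matched vehicle-treated controls.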
# [7] = at 5.0 µM (retest, dose inferred, filed as 0.5)
# [8] = at 50.0 µM (retest, dose inferred, filed as 5.0)
Compound,"growth inhibition [1, 7]","growth inhibition [1, 8]",growth inhibition ([1]; at 50.0 µM),"growth inhibition [2, 7]","growth inhibition [2, 8]",growth inhibition ([2]; at 50.0 µM),"growth inhibition [3, 7]","growth inhibition [3, 8]",growth inhibition ([3]; at 50.0 µM),"growth inhibition [4, 7]","growth inhibition [4, 8]",growth inhibition ([4]; at 50.0 µM),"growth inhibition [5, 7]","growth inhibition [5, 8]",growth inhibition ([5]; at 50.0 µM),"growth inhibition [6, 7]","growth inhibition [6, 8]",growth inhibition ([6]; at 50.0 µM)
CCOC(=O)/C(=C/c1ccc(OC)c(OC)c1)C(=O)c1ccccc1,12% (inactive),49% (inactive),74.7% (active),-19% (inactive),66% (inactive),68% (inactive),2% (inactive),65% (inactive),64.7% (inactive),27% (inactive),71% (active),72.5% (active),27% (inactive),92% (active),78.4% (active),-7% (inactive),80% (active),56.5% (inactive)
O=C1C(=Cc2ccc(O)cc2)N=C(c2ccccc2)N1n1c(-c2ccccc2)nc2ccccc2c1=O,2% (inactive),39% (inactive),71% (active),-2% (inactive),23% (inactive),38.9% (inactive),9% (inactive),29% (inactive),73.2% (active),18% (inactive),40% (inactive),44.9% (inactive),12% (inactive),57% (inactive),89.4% (active),12% (inactive),64% (inactive),91.8% (active)
CCn1c(-c2c(Cl)cc(O)cc2Cl)cc2c(Cl)cc(O)cc21,64% (inactive),99% (active),98.1% (active),97% (active),99% (active),99% (active),17% (inactive),98% (active),98.5% (active),13% (inactive),98% (active),98.5% (active),11% (inactive),96% (active),98% (active),22% (inactive),94% (active),98.6% (active)
Clc1ccc(/C=C/c2ccccn2)c(Cl)c1,3% (inactive),43% (inactive),-14.9% (inactive) and 12.1% (inactive),-3% (inactive),12% (inactive),6.2% (inactive) and 3.7% (inactive),-2% (inactive),5% (inactive),-23.1% (inactive) and 58% (inactive),-6% (inactive),-4% (inactive),-0.55% (inactive) and 20.8% (inactive),51% (inactive),10% (inactive),-9.75% (inactive) and 4% (inactive),1% (inactive),11% (inactive),-47.5% (inactive) and 31% (inactive)
Cc1c(OCc2cccc3ccccc23)ccc2c(=O)cc(SCCN3CCOCC3)oc12,10% (inactive),25% (inactive),65.7% (inactive),-1% (inactive),13% (inactive),30.2% (inactive),6% (inactive),49% (inactive),83% (active),5% (inactive),37% (inactive),25.1% (inactive),7% (inactive),47% (inactive),13.6% (inactive),7% (inactive),35% (inactive),73.3% (active)
CC(C)CCCC(C)C1CCC2C3CC=C4CC([n+]5cccc6ccccc65)CCC4(C)C3CCC12C (centres undefined),78% (active),90% (active),93.3% (active),11% (inactive),92% (active),95.4% (active),60% (inactive),50% (inactive),94.8% (active),39% (inactive),91% (active),68% (inactive),74% (active),89% (active),92.2% (active),74% (active),89% (active),95.2% (active)
CSC1SCC2C(=O)N(C)C(C(C)C)C(=O)OCC(NC(=O)c3cnc4ccccc4n3)C(=O)NC(C)C(=O)N(C)C1C(=O)N(C)C(C(C)C)C(=O)OCC(NC(=O)c1cnc3ccccc3n1)C(=O)NC(C)C(=O)N2C (centres undefined),8% (inactive) and 97% (active),98% (active) and 97% (active),98.8% (active) and 91.2% (active),4% (inactive) and 99% (active),98% (active),99.5% (active) and 91.7% (active),2% (inactive) and 98% (active),98% (active),98.8% (active) and 93% (active),8% (inactive) and 94% (active),98% (active) and 96% (active),98.2% (active) and 90.2% (active),7% (inactive) and 96% (active),98% (active) and 97% (active),98.7% (active) and 90.3% (active),6% (inactive) and 98% (active),98% (active) and 97% (active),99% (active) and 90.2% (active)
Oc1cccc2c1-c1ccccc1C2,-6% (inactive),96% (active),98.8% (active),1% (inactive),92% (active),98.9% (active),-7% (inactive),97% (active),98.4% (active),-4% (inactive),83% (active),96.8% (active),32% (inactive),97% (active),98.4% (active),9% (inactive),98% (active),98.1% (active)
CC(=O)Nc1c(Cl)c(Cl)c2c(c1Cl)Cc1cc(Cl)ccc1-2,99% (active),99% (active),98.2% (active),99% (active),99% (active),98% (active),99% (active),49% (inactive),96.1% (active),97% (active),99% (active),95.5% (active),99% (active),99% (active),98.3% (active),99% (active),99% (active),98.5% (active)
O=[N+]([O-])c1cc2c(cc1S(=O)(=O)O)C1C(C3C2C2(Cl)C(Cl)=C(Cl)C3(Cl)C2(Cl)Cl)C2(Cl)C(Cl)=C(Cl)C1(Cl)C2(Cl)Cl (centres undefined),-3% (inactive),10% (inactive),66.2% (inactive),-10% (inactive),26% (inactive),69.9% (inactive),22% (inactive),41% (inactive),72.5% (active),34% (inactive),41% (inactive),54.2% (inactive),-1% (inactive),44% (inactive),71.2% (active),8% (inactive),57% (inactive),67.3% (inactive)
O=S(=O)(c1ccc(F)cc1)c1ccc(F)cc1,-4% (inactive),-4% (inactive),-4.4% (inactive) and 11.7% (inactive),10% (inactive),19% (inactive),-35.6% (inactive) and -12.2% (inactive),-6% (inactive),-1% (inactive),-3.8% (inactive) and -3.55% (inactive),-5% (inactive),-7% (inactive),3.2% (inactive) and 47.4% (inactive),-1% (inactive),0% (inactive),-4.15% (inactive) and 19.1% (inactive),3% (inactive),10% (inactive),6.7% (inactive) and 35.2% (inactive)
O=C1c2cc3c(cc2CC12Cc1ccccc1C2)CCC3,23% (inactive),21% (inactive),20% (inactive),15% (inactive),15% (inactive),2.25% (inactive),22% (inactive),54% (inactive),46.9% (inactive),10% (inactive),16% (inactive),16.8% (inactive),24% (inactive),51% (inactive),50% (inactive),19% (inactive),23% (inactive),17.4% (inactive)
CC(C)Oc1ccc(Nc2ccccc2)cc1,-2% (inactive),61% (inactive),-1.65% (inactive) and 37% (inactive),-9% (inactive),15% (inactive),-2.9% (inactive) and 50.2% (inactive),-1% (inactive),43% (inactive),-8.3% (inactive) and 56.8% (inactive),0% (inactive),-18% (inactive),-21.6% (inactive) and 36.1% (inactive),42% (inactive),62% (inactive),-16.4% (inactive) and 33.5% (inactive),-4% (inactive),20% (inactive),-9.65% (inactive) and 40.1% (inactive)
Clc1nc2nc(Cl)c(Cl)n2nc1Cl,-4% (inactive),-5% (inactive),98.5% (active),-3% (inactive),-7% (inactive),99.7% (active),-2% (inactive),-11% (inactive),99.5% (active),4% (inactive),-1% (inactive),98.8% (active),-5% (inactive),-8% (inactive),99.3% (active),-8% (inactive),-4% (inactive),99.5% (active)
O=[N+]([O-])c1ccc(Cl)c(C2CC(c3cccc4ccccc34)=Nc3ccccc3S2)c1 (centres undefined),0% (inactive),0% (inactive),31.1% (inactive),0% (inactive),2% (inactive),83% (active),2% (inactive),12% (inactive),30.6% (inactive),-1% (inactive),0% (inactive),43.2% (inactive),2% (inactive),7% (inactive),35.2% (inactive),-1% (inactive),6% (inactive),58.3% (inactive)
CCOc1ccc(NC(=O)C(=O)NO)cc1,7% (inactive),73% (active),83% (active),-25% (inactive),59% (inactive),71.8% (active),10% (inactive),67% (inactive),74% (active),6% (inactive),26% (inactive),52% (inactive),-8% (inactive),85% (active),79.5% (active),-14% (inactive),87% (active),79.7% (active)
O=C1/C(=C/c2ccc(Cl)cc2)Sc2scc(-c3cccc([N+](=O)[O-])c3)[n+]21,26% (inactive),99% (active),89.5% (active),36% (inactive),100% (active),90.4% (active),84% (active),99% (active),91.9% (active),44% (inactive),98% (active),90.5% (active),98% (active),99% (active),89.8% (active),35% (inactive),100% (active),91.8% (active)
OC(c1ccccc1)(c1ccccc1)c1ccccc1 (tested in a mixture with another compound),-5% (inactive),94% (active),10.7% (inactive) and 96.7% (active),-7% (inactive),91% (active),2.55% (inactive) and 96.5% (active),-3% (inactive),90% (active),-1.85% (inactive) and 92.7% (active),-12% (inactive),94% (active),-4.75% (inactive) and 95.2% (active),-7% (inactive),96% (active),1.15% (inactive) and 95.4% (active),-6% (inactive),93% (active),9.15% (inactive) and 94% (active)
